Compound activity as filed in PubChem.
FBW7 act – activators of human E3 ligase FBW7; AID 1259310; normalized activity (activation), % at 26.1 µM; 0.13% of 650,000 active; Q969H0; AlphaScreen FBW7–phospho-cyclin E peptide binding, activator screen; in the data active = normalized activity above about 1.9%;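 note: purified mutant Fbw7 with reduced substrate affinity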
TEAD-YAP block – TEAD-YAP interaction inhibition | HEK-TIYL cells, TEAD-Gal4/YAP UAS-luciferase luminescence | inhibition, % at 9.12 µM | 1.4% of 640,000 active | AID 1259422; in the data active = inhibition above about 32%;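 note: 0% = median of test compound wells and 100% = reference inhibitor wells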
MITF inh – inhibitors of human MITF | O75030 | AlphaScreen MITF homodimerization, bead proximity signal | inhibition, % at 2.6 µM | 0.91% of 650,000 active | AID 1259374; in the data active = inhibition above about 50%;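 note: 0% = vehicle wells with protein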
GPR151 activ – activates the human receptor GPR151. activation, % at 11.2 µM. PathHunter beta-arrestin GPR151 cells, luminescence. 1% of 650,000 active. AID 1508602. Q8TDV0; in the data active = activation above about 4.9%;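 note: 0% = median of compound wells and 100% = cells with positive control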
Target sequence (Q8TDV0 whole entry, looked up): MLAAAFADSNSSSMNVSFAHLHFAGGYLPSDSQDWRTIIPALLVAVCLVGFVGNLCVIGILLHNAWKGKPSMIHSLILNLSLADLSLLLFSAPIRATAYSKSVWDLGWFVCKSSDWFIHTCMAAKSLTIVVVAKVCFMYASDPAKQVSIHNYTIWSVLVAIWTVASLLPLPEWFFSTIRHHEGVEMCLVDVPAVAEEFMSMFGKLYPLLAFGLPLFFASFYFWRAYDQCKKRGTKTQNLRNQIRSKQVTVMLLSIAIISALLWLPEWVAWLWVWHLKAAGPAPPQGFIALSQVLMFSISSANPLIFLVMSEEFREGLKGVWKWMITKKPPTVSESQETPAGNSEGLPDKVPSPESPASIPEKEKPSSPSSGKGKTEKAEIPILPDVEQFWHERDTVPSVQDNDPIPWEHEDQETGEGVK
* = called active by the depositor; . = no result shown. An excerpt weighted towards active compounds, which were near 3.5% of everything screened.

SMILES	FBW7 act	TEAD-YAP block	MITF inh	GPR151 activ
CCN(CC)C(=O)C1CCCN1S(=O)(=O)c1cccc2nsnc12 (configuration not stated)	0	-1	11	2
CCc1ccc(CN(C)C(=O)CCc2nnc(CCc3c[nH]c4ccccc34)o2)nc1	1	2	3	0
CC[n+]1ccccc1/C=C/c1ccc(N(C)C)cc1	0	47*	1	2
Cc1cc2ccccc2n1CC(=O)N1CC(C(=O)N2CCCCC2)Oc2ccccc21 (configuration not stated)	.	.	.	-1
O=C(Nc1cccc(Br)c1)C1CC(=O)N(c2ccc(F)cc2)C1 (configuration not stated)	0	5	12	0
O=C(Nc1cccc(OC(=O)c2ccc(F)c(S(=O)(=O)N3CCOCC3)c2)c1)c1ccccc1	0	32*	-3	-1
CC(NC(=O)c1cnc2ccccn12)c1ccc(F)cc1 (configuration not stated)	2.8*	11	24	0
Clc1ccccc1CN1c2ccccc2N(Cc2ccccc2Cl)C1c1ccccc1Cl	1	81*	6	1
Oc1c(CN2CCC(Cc3ccccc3)CC2)cc(Cl)c2cccnc12	0	60*	60*	0
Cc1nc2ccc(N=Cc3ccc(N(C)C)cc3)cc2s1	0	0	4	2
Clc1ccc(-c2cn3c4ccccc4n(CCN4CCCCC4)c3n2)cc1	5.0*	4	-28	0
O=c1c2ccccc2ncn1Cc1cccc(F)c1	0	-3	5	-1
COc1ccc(-c2ccc(NS(=O)(=O)c3cc(C)cc(C)c3)cc2)nn1	1.9*	-7	17	0
COc1ccc(-n2cccc2/C=C2\NC(=O)N(CC(=O)Nc3ccccc3)C2=O)cc1	0	-3	9	2
COc1ccc(/C(N)=N/OC(=O)c2ccc(C(C)(C)C)cc2)cc1	0	8	11	-1
Cc1ccccc1C(=O)N/N=C/c1ccc(O)c(O)c1	0	-35	9	-1
N#Cc1cnc(N)c(C#N)c1Nc1ccccc1	0	38*	4	-1
Oc1ccc(-c2csc(Nc3ccccc3)n2)cc1O	0	-15	66*	1
COc1ccc(S(=O)(=O)Oc2cc(C)cc(C)c2CN2CCOCC2)cc1	0	37*	-11	0
COc1cccc(NC(=O)Cn2cc(C(C)=O)c3ccccc32)c1	0	48*	3	2
CCCc1cc(C(=O)Nc2cccc(O)c2)no1	1	74*	7	-5
Cc1ccc(S(=O)(=O)N2CCN(C(c3ccccc3)c3ccccc3)CC2)cc1C	0	-5	12	-1
O=[N+]([O-])c1c(N2CCCCC2)ncnc1N1CCCCC1	0	-4	5	5
Cc1cccc(N2C(=O)CC(Nc3ccc(F)cc3)C2=O)c1 (configuration not stated)	0	9	10	0
CCc1ccc(-n2c(=S)sc3c(=O)[nH]c(SCc4cccc(F)c4)nc32)cc1	0	0	-3	1
SMILES	FBW7 act	TEAD-YAP block	MITF inh	GPR151 activ
CCCc1ccc(OCC(=O)c2ccc(O)cc2O)cc1	0	85*	5	-7
Cc1ccc(CCC(=O)Nc2ncc(Cc3ccccc3Cl)s2)o1	0	56*	-5	0
CCN1/C(=C/c2cccc[n+]2C)C=Cc2ccccc21	0	75*	5	1
CCCC(=O)N1CCN(c2ccc(NC(=O)c3ccc(Br)o3)cc2)CC1	0	60*	2	-2
CCC(=O)NC(c1ccc2c(c1)OCO2)c1cc(Cl)c2cccnc2c1O (configuration not stated)	0	5	14	-1
CN(c1ccc(Br)cc1)S(=O)(=O)c1ccc2c(c1)oc(=O)n2C	0	34*	9	1
CC(C)[C@@H](CO)Nc1ccc2ncc(-c3cccc4ccccc34)n2n1	0	0	17	1
Cc1nn(-c2ccccc2)c(N2CCCCC2)c1/C=N/Nc1ccccn1	0	61*	7	-1
COc1ccc(OC(C)C(=O)Nc2ccc(C)cc2C)cc1 (configuration not stated)	0	3	10	-2
CCOC(=O)c1sc(NC(=O)c2ccoc2C)c(C(=O)OCC)c1C	0	-8	0	0
O=C(Cn1cnc2ccccc2c1=O)NCCC(=O)N1CCOCC1	0	-5	-20	0
